# Experimental data from ChEMBL document CHEMBL1961873, “Compounds: GSK PKIS; Assays: Nanosyn kinase panel” (2012).
# “And” between values parts separate entries of the source, which are not always exact repeats. Equal values may be shown once.
# Assays:
# [1] = system: Tyrosine-protein kinase ABL1 (Homo sapiens), P00519 [T315I]; conditions: at 1 µM
# [2] = system: Tyrosine-protein kinase ABL1 (Homo sapiens), P00519 [Y253F]; conditions: at 0.1 µM
# [3] = system: Tyrosine-protein kinase ABL1 (Homo sapiens), P00519 [Y253F]; conditions: at 1 µM
# [4] = molecular target: Tyrosine-protein kinase ABL1 (Homo sapiens) (UniProt P00519); conditions: at 0.1 µM
# [5] = molecular target: Tyrosine-protein kinase ABL1 (Homo sapiens) (UniProt P00519); conditions: at 1 µM
# [6] = molecular target: ALK tyrosine kinase receptor (Homo sapiens) (UniProt Q9UM73); conditions: at 0.1 µM
# ALK tyrosine kinase receptor (Homo sapiens), sequence (Q9UM73 19-1620 limits assumed): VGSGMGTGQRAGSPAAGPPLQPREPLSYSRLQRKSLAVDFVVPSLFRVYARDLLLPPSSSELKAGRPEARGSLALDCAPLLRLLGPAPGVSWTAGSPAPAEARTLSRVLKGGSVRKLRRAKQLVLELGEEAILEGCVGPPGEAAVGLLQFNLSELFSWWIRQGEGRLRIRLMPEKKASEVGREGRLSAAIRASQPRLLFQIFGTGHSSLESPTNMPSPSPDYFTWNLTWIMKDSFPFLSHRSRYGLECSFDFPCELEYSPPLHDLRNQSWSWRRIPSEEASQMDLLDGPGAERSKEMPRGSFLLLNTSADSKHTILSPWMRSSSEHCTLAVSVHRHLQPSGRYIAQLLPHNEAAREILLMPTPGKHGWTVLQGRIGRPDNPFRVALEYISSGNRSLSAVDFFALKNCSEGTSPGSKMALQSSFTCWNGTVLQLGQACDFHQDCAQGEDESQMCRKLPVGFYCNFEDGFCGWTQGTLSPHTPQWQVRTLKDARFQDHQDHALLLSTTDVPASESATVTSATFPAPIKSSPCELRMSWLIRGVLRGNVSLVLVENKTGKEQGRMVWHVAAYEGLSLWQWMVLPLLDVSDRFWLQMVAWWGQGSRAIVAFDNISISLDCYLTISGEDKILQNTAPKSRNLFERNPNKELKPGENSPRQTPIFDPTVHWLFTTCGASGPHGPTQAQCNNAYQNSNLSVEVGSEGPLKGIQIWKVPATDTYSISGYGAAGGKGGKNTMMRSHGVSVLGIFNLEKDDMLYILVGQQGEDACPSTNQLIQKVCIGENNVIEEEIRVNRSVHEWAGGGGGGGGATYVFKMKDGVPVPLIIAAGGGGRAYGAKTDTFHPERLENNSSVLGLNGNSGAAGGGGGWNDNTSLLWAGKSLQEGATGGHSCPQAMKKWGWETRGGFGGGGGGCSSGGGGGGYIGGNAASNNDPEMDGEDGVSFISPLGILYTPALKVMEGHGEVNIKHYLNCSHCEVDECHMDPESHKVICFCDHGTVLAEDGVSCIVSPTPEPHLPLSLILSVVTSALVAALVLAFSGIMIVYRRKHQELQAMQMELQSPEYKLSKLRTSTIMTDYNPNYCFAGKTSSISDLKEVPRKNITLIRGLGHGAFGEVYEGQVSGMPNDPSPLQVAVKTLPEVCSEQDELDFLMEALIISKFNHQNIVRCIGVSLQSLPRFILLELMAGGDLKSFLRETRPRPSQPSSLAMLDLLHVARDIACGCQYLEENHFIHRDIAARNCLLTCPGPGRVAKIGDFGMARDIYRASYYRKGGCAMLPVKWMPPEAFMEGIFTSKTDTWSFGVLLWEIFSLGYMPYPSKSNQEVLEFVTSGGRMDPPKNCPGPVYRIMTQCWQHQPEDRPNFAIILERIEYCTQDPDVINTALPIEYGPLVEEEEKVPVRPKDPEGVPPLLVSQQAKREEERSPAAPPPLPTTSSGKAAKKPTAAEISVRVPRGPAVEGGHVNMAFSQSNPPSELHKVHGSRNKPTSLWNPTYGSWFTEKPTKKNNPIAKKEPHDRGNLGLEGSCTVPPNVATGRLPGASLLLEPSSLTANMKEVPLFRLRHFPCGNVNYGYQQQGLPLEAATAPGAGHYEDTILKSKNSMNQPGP
# [7] = molecular target: ALK tyrosine kinase receptor (Homo sapiens) (UniProt Q9UM73); conditions: at 1 µM
# [8] = molecular target: Tyrosine-protein kinase ABL2 (Homo sapiens) (UniProt P42684); conditions: at 0.1 µM
# Tyrosine-protein kinase ABL2 (Homo sapiens), sequence (P42684 whole entry): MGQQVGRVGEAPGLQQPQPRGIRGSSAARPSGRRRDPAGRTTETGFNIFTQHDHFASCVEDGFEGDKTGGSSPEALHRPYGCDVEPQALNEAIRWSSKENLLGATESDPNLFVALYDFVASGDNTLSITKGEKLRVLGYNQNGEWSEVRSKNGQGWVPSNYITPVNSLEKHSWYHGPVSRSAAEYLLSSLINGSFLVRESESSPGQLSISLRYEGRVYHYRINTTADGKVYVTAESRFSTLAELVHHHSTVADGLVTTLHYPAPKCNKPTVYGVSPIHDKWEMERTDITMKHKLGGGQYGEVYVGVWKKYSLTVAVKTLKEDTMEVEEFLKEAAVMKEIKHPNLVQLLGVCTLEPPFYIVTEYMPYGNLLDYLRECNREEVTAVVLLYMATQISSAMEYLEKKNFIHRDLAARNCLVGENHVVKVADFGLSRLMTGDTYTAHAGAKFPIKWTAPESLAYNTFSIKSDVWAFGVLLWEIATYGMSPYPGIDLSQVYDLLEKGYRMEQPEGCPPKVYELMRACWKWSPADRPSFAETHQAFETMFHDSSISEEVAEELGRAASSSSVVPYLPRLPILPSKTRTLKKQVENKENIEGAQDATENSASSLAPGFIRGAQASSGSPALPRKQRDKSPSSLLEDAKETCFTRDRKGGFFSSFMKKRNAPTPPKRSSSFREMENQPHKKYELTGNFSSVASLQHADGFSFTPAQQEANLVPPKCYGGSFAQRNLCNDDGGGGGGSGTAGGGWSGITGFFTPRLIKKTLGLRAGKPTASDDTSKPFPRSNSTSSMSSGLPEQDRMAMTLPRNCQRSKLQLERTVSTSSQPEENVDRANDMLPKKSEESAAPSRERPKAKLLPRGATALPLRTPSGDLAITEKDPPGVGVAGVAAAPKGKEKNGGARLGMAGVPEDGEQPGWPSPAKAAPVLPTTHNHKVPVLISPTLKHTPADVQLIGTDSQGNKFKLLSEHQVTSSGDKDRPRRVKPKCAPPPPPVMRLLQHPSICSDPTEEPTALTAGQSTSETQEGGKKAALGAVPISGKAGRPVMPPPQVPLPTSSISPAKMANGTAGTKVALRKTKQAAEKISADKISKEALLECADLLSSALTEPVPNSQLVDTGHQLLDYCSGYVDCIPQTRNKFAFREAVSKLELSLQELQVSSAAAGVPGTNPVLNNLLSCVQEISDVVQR
# [9] = molecular target: Tyrosine-protein kinase ABL2 (Homo sapiens) (UniProt P42684); conditions: at 1 µM
# [10] = molecular target: Tyrosine-protein kinase receptor UFO (Homo sapiens) (UniProt P30530); conditions: at 0.1 µM
# Tyrosine-protein kinase receptor UFO (Homo sapiens), sequence (P30530 whole entry): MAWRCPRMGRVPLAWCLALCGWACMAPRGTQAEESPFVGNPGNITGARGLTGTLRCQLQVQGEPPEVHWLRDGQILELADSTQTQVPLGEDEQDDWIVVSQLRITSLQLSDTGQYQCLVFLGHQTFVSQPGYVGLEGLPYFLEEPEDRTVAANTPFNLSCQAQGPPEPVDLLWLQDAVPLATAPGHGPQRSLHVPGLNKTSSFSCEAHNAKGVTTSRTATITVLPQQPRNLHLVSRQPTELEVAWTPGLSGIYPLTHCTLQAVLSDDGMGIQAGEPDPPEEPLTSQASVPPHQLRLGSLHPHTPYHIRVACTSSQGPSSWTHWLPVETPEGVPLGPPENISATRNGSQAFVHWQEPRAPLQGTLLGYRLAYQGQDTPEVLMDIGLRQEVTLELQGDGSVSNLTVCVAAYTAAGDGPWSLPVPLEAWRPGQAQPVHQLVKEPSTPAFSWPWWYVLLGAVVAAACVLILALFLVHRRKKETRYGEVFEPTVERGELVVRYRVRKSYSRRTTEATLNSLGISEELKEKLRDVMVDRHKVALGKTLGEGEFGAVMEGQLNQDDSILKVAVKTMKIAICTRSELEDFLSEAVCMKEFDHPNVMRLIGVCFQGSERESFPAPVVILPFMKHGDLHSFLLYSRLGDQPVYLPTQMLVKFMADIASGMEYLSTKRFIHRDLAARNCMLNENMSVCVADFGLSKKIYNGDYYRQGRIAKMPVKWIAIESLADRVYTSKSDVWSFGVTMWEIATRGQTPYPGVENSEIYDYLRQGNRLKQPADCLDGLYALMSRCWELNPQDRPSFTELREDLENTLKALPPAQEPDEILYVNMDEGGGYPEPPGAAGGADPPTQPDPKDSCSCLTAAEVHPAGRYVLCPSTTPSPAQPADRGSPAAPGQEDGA
# [11] = molecular target: Tyrosine-protein kinase receptor UFO (Homo sapiens) (UniProt P30530); conditions: at 1 µM
# [12] = molecular target: Tyrosine-protein kinase Blk (Homo sapiens) (UniProt P51451); conditions: at 0.1 µM
# Tyrosine-protein kinase Blk (Homo sapiens), sequence (P51451 2-505 limits assumed): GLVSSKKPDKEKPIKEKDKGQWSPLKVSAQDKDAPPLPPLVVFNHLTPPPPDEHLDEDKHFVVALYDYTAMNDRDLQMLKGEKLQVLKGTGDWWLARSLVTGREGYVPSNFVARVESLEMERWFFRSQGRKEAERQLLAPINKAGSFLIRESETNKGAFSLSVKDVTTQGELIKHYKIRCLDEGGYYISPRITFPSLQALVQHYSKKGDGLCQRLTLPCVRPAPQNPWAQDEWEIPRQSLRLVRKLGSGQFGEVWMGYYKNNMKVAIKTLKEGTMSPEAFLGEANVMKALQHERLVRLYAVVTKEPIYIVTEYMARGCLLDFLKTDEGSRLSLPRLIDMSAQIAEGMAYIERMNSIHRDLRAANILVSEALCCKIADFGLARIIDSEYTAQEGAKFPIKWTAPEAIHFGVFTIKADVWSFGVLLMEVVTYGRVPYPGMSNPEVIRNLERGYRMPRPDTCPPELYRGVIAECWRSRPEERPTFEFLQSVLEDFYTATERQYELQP
# [13] = molecular target: Tyrosine-protein kinase Blk (Homo sapiens) (UniProt P51451); conditions: at 1 µM
# [14] = molecular target: T1, Cytoplasmic tyrosine-protein kinase BMX (Homo sapiens) (UniProt P51813); conditions: at 0.1 µM
# T1 sequence (whole entry): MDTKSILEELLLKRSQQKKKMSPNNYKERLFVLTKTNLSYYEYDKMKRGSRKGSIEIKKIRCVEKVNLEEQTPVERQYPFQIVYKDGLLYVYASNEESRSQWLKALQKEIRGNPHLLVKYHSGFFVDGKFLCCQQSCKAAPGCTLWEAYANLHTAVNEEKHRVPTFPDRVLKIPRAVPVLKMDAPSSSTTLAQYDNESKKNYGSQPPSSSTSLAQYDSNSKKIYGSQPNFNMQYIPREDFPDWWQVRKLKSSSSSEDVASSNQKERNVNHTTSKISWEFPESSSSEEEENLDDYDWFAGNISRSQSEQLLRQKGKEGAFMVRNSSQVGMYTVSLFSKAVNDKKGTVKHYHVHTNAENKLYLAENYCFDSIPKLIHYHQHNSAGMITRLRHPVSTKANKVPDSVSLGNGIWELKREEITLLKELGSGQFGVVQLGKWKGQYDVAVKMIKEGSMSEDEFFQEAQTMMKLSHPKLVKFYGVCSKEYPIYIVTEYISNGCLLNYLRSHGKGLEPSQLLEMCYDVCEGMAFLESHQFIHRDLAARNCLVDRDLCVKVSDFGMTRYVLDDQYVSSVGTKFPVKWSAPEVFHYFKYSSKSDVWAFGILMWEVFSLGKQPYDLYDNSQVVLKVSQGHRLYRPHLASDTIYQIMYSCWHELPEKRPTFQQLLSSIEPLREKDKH
# [15] = molecular target: T1, Cytoplasmic tyrosine-protein kinase BMX (Homo sapiens); conditions: at 1 µM
# [16] = molecular target: Protein-tyrosine kinase 6 (Homo sapiens) (UniProt Q13882); conditions: at 0.1 µM
# Protein-tyrosine kinase 6 (Homo sapiens), sequence (Q13882 whole entry, looked up): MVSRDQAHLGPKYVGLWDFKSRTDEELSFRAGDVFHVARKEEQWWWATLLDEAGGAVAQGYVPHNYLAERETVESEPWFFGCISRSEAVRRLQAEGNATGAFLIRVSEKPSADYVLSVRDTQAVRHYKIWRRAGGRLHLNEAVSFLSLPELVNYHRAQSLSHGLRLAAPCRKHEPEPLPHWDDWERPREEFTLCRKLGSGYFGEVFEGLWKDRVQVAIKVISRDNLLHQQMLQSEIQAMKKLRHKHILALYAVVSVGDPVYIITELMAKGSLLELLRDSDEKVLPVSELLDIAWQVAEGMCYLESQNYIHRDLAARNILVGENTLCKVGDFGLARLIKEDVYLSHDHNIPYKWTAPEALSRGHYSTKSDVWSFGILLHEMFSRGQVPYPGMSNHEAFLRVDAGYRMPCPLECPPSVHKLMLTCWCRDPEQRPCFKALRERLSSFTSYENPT
# [17] = molecular target: Protein-tyrosine kinase 6 (Homo sapiens) (UniProt Q13882); conditions: at 1 µM
# [18] = molecular target: Tyrosine-protein kinase BTK (Homo sapiens) (UniProt Q06187); conditions: at 0.1 µM
# [19] = molecular target: Tyrosine-protein kinase BTK (Homo sapiens) (UniProt Q06187); conditions: at 1 µM
# [20] = molecular target: Tyrosine-protein kinase CSK (Homo sapiens) (UniProt P41240); conditions: at 0.1 µM;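 also: value given is the averaged percent inhibition of CSK kinase activity, from the GSK PKIS kinase inhibitor set screening panel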
# Tyrosine-protein kinase CSK (Homo sapiens), sequence (P41240 2-450 limits assumed): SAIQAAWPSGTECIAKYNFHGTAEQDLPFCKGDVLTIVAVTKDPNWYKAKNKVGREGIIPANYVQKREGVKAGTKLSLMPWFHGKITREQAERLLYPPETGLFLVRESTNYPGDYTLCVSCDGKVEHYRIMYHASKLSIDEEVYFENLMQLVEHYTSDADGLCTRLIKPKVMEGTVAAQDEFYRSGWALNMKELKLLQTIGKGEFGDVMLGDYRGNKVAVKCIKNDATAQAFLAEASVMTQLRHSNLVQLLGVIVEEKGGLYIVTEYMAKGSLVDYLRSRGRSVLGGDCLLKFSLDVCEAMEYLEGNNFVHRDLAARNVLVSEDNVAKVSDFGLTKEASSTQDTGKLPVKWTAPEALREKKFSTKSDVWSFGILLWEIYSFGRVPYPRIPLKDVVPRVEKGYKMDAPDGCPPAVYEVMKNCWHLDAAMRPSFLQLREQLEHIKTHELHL
Structure (SMILES),inhibition [1],inhibition [2],inhibition [3],inhibition [4],inhibition [5],inhibition [6],inhibition [7],inhibition [8],inhibition [9],inhibition [10],inhibition [11],inhibition [12],inhibition [13],inhibition [14],inhibition [15],inhibition [16],inhibition [17],inhibition [18],inhibition [19],inhibition [20]
CC1(C)CC(n2cnc(-c3ccc(F)cc3)c2-c2ccnc(N)n2)CC(C)(C)N1,4.98%,8%,5.3%,-0.56%,4.28%,-0.41%,1.55%,-1.89%,1.01%,-0.07%,1.58%,0.51%,1.43%,-2.57%,1.06%,-2.17%,1.66%,-1.42%,-1.35%,-0.2%
CCCNc1cccc(-n2ncc3c(N/N=C/c4ccncc4)ncnc32)c1,85.8%,42.4%,86.2%,24.3%,75.3%,0.42%,3.35%,11.6%,61.9%,2.01%,13.2%,14.2%,62.9%,1.67%,13.4%,8.53%,51%,1.43%,4.2%,2.59%
CNC(=O)c1cncc(/C=C/c2ccccc2C)c1,4.28%,6.17%,31.7%,5.99%,25.9%,4.09%,4.22%,6.78%,16.1%,-3.18%,-5.59%,2.89%,6.2%,0.93%,16.1%,4.25%,14.5%,0.03%,1.29%,4.87%
Cc1c2ccc(N(C)c3ccnc(Nc4cccc(S(N)(=O)=O)c4)n3)cc2nn1C,52.2%,43.4%,83.3%,16.7%,64.5%,1.38%,18.8%,19.5%,62.8%,-8.43%,1.26%,5.04%,56.5%,-1.19%,17%,13.8%,51.2%,-2.88%,1.31%,5.79%
CN1CCC(C(=O)Nc2n[nH]c3nc(-c4ccc(O)cc4)c(Br)cc23)CC1,22.5% and 15.6%,3.92% and 2.19%,15.1% and 9.74%,0.28% and 3.94%,10.7% and 12.2%,2.7% and 5.6%,31.6% and 35.4%,-0.95% and 2.31%,4.33% and 4.83%,-5.65% and -3.46%,-2.51% and -3.39%,-0.49% and 1.32%,0.8% and 4.39%,4.12% and 2.58%,3.63% and 4.39%,4.15% and 1.12%,9.38% and 6.4%,-3.39% and 0.29%,-2.64% and 0.46%,-0.63%
COC(=O)Nc1nc2ccc(Oc3ccc(NC(=O)Nc4cc(C(F)(F)F)ccc4F)cc3)cc2s1,92.6%,32.2%,75.7%,42.7%,79.8%,0.95%,6.26%,51.4%,73.6%,13.7%,46.6%,0.64%,3.2%,0.05%,2.68%,1.06%,0.36%,-0.69%,-0.85%,4.36%
Nc1ncnc2occ(-c3ccc(NC(=O)Nc4cc(C(F)(F)F)ccc4F)cc3)c12,91.1% and 85%,10.7% and 5.56%,44.9% and 29.1%,10.9% and 4.97%,58.9% and 35.7%,2.84% and -1.14%,22.8% and 12.6%,25.2% and 23.9%,64.2% and 56.4%,-3.96% and -3.19%,37.3% and 23.5%,4.09% and 1.25%,39% and 23.5%,17.8% and 9.86%,69.5% and 57.2%,3.76% and -0.33%,4.26% and 3.06%,0.97% and 0.09%,5.11% and 1.18%,6.39% and 0.36%
O=C(O[C@H]1CN[C@H](C#Cc2cc3ncnc(Nc4ccc5c(ccn5Cc5cc(F)ccc5F)c4)c3s2)C1)N1CCOCC1,3.69%,2.24%,4.4%,3.14%,3.38%,4.15%,4.73%,1.18%,1.47%,-7.4%,-5.54%,2.36%,8.13%,4.47%,4.96%,3.43%,4.9%,0.02%,2.23%,3.21%
CCOc1ccc2c(-c3ccnc(Nc4cc(OC)cc(C(F)(F)F)c4)n3)cnn2n1,3.15%,2.66%,7.81%,5.8%,11.5%,-0.08%,1.27%,6.07%,9.53%,0.45%,-1.43%,0.5%,4.83%,-3.75%,2.82%,1.51%,2.17%,-0.58%,-0.1%,-0.12%
NS(=O)(=O)c1ccc(N/N=C2\C(=O)Nc3cccc(CCc4ccncc4)c32)cc1,6.34%,3.29%,8.15%,3.11%,4.4%,1.31%,4.47%,2.11%,3.55%,-0.12%,0.32%,4.33%,10.4%,3.67%,4.79%,-0.69%,-1.07%,0.17%,0.16%,1.04%
Nc1nonc1-c1nc2cnccc2n1C1CC1,2.56% and 3.11%,3.83% and 3.92%,4.12% and 4.54%,5.16% and -2.65%,8.03% and 2.25%,2.63% and -1.89%,5.84% and 0.48%,3.44% and -2.1%,5.37% and -2.96%,-7.63% and -3.39%,0.16% and -1.32%,2.66% and -2.38%,4.59% and -2.3%,6.52% and -2.61%,4.75% and 2.31%,5.31% and 2.92%,3.69% and 2.66%,1.67% and -4.68%,1.98% and -4.91%,3.81% and 3.48%
COc1cc(N2CCN(C(C)C)CC2)ccc1Nc1nc(Nc2cccc3ncccc23)c2cc[nH]c2n1,0.12%,0.03%,2.91%,1.91%,9.59%,51.7%,86.3%,4.93%,8.07%,1.7%,5.43%,0.1%,2.64%,5.26%,-0.89%,-1.05%,-2.93%,-0.29%,-0.05%,-1.28%
O=C(O[C@H]1CN[C@H](C#Cc2cc3ncnc(Nc4ccc(OCc5cccc(F)c5)c(Cl)c4)c3s2)C1)N1CCOCC1,6.54%,2.93%,5.78%,1.93%,3.32%,7.04%,6.43%,0.82%,0.68%,-7.05%,-9.27%,3.99%,1.91%,-1.21%,3.25%,5.25%,9.3%,0.42%,-0.33%,7.67%
